From PubChem BioAssay AID463173 (ICCB-Longwood Screening Facility, Harvard Medical School, 2010)
Screen size: about 52,000 compounds; about 1,700 (3.3%) were called active. This is one part of a sample in which actives are shown more often than they occur. Rule as the data show it: active = survival mostly below about 52% (no sharp cut-off); inactive = mostly above about 56%.

Test system: Wild type
Experiment: S. aureus survival, RN4220 and DeltatarO strains – OD600, teichoic acid synthesis inhibitors, primary screen (AID 463173)
Details: S. aureus RN4220 wild type/DeltatarO growth, OD600, 18 h, active compounds read low, screened at 18.75 µg/mL (by protocol)

Compound	survival
COc1cc2nc(NC(=O)c3ccc(S(=O)(=O)N4CCOCC4)cc3)sc2cc1OC	79% (inactive)
Cc1cc(S(=O)(=O)C(CNC(=O)COc2ccccc2)c2cccs2)ccc1F (stereo not drawn)	153% (inactive)
O=C(COc1ccc(Cl)cc1Cl)Nc1ccc(C(=O)OC2CCCCC2)cc1	78% (inactive)
COc1ccccc1-c1nnc(SCC(=O)c2ccc(F)cc2)n1-c1ccccc1	0% (active)
CC(=O)c1cccc(-n2c(=O)c3c4c(sc3n(Cc3ccccc3Cl)c2=O)CN(C(C)=O)CC4)c1	88% (inactive)
O=C(NCc1ccc(F)cc1)c1cc2c(s1)-c1ccccc1SC2	50% (inactive)
COc1ccccc1-c1ncnn1-c1sc2c(c1C#N)CCCCC2	1% (active)
Cc1cc(C)cc(OCc2ccc(C(=O)Nc3ccccc3F)o2)c1	72% (inactive)
CC1=CC(C)C2C(=O)N(c3ccccc3)C(=O)C2C1 (stereo not drawn)	111% (inactive)
Cc1cc(OCC(=O)Nc2cc(-c3nc4ncccc4o3)ccc2C)ccc1Cl	88% (inactive)
Cc1cc(C)cc(-n2ccn(CC(=O)Nc3ccccc3F)c(=O)c2=O)c1	82% (inactive)
CCCN1CCN(CCCNC(=O)c2cc3c(=O)n(CC)c4ccccc4c3s2)CC1	85% (inactive)
O=C1CC2CCCC(CN1)N2CC(=O)NCc1ccco1 (stereo not drawn)	104% (inactive)
COc1ccc(S(=O)(=O)c2c(C)c(NS(=O)(=O)c3ccccc3)cc(C)c2O)cc1	90% (inactive)
O=S(=O)(NCC(c1ccco1)S(=O)(=O)c1cccs1)c1ccc(F)c(C(F)(F)F)c1 (stereo not drawn)	32% (inactive)
CC1=C(c2ccc(C)cc2)S(=O)(=O)N(Cc2ccc(C(=O)Nc3ccc(F)cc3C)cc2)C1=O	135% (inactive)
CCN(C(=O)c1cc2cc3ccc(OC)cc3nc2o1)c1cccc(C)c1	0% (active)
Clc1cccc(N2CCN(c3ncnc4c3nc3n4CCCCC3)CC2)c1	3% (active)
Cc1ccc(C(=O)/C=C/c2cn(CC(O)CN3CCc4ccccc43)c3ccccc23)cc1 (stereo not drawn)	76% (inactive)
CC(=O)Nc1ccc(N2CCN(Cc3ccccc3)CC2)cc1	106% (inactive)
CCOc1ccc(CCNC(=O)c2cc3cc4cc(OC)ccc4nc3s2)cc1OCC	117% (inactive)
CCN(C(=O)c1cc2c(s1)-c1c(C)cccc1OC2)c1ccccc1F	96% (inactive)
CC(=O)Nc1cccc(NC(=O)Cn2c(-c3cccnc3)ccc(C#N)c2=O)c1	89% (inactive)
O=C1S/C(=C\c2ccccc2)C(=O)N1CN1CCOCC1	125% (inactive)
CCc1ccc(NC(=O)CC2C(=O)N(c3cccc(C)c3)C(=O)N2Cc2cccs2)cc1 (stereo not drawn)	-3% (active)

Compound	survival
CCc1nn2c(=O)cc(COC(=O)C3CCCCC3)nc2s1	72% (inactive)
CCc1nnc2c(N3CCN(c4cccc(C(F)(F)F)c4)CC3)nc3ccccc3n12	120% (inactive)
CCOCCCn1c(=N)c(S(=O)(=O)c2ccc(C)cc2)cc2c(=O)n3cccc(C)c3nc21	77% (inactive)
c1ccc(-c2nc(N3CCCCC3)c3ccccc3n2)cc1	130% (inactive)
Cc1c(C(=O)NCc2ccccc2Br)oc2c1-c1[nH]ncc1CC2	82% (inactive)
O=C(c1ccccc1)n1nc(-c2ccccc2)nc1NCc1ccc(F)cc1	-4% (active)
CCOC(=O)c1c(C)sc(-c2c(-c3ccc(OC)c(F)c3)[nH]c3[nH]c(=O)[nH]c(=O)c23)c1O	111% (inactive)
COc1ccc(NC(=O)Cn2c(=O)n(Cc3nc(C)no3)c(=O)c3cc4c(cc32)OCO4)cc1OC	70% (inactive)
CC(=O)C1=C(c2ccc(Cl)c(Cl)c2)N(C(C)=O)n2c(nnc2-c2ccccc2)S1	83% (inactive)
Cc1nnc(SCC(=O)N(C2CCCCC2)C2CCCCC2)[nH]c1=O	117% (inactive)
O=C1COc2cc(S(=O)(=O)NCc3ccco3)c(Cl)cc2N1	73% (inactive)
CCCCSCCCNC(=O)c1cc(-c2cccnc2)nc2ccc(S(=O)(=O)N3CCC(C)CC3)cc12	89% (inactive)
Cc1ccc(Cn2c(CNC(=O)CCc3ccccc3)nc3cccnc32)cc1	99% (inactive)
COc1ccc(NC(=O)c2oc3ccccc3c2NC(=O)Cc2coc3ccc(C)cc23)cc1	85% (inactive)
CCOC(=O)c1c(-c2ccc(OC)cc2)oc2ccc(OCc3ccc(F)cc3F)cc12	42% (inactive)
COc1ccccc1NC(=O)CN(c1ccc(C(C)C)cc1)S(=O)(=O)c1c(C)noc1C	88% (inactive)
COc1ccc(-c2cc(NCc3ccc(F)cc3)n3cnnc3n2)cc1	72% (inactive)
COc1ccc(CNC(=O)c2ccc(-c3nc(CSc4ccc(C)cc4)c(C)o3)cc2)c(OC)c1	1% (active)
Cc1ccccc1NC(=O)CSc1nc2ccc(NC(=O)COc3ccccc3F)cc2s1	81% (inactive)
Cc1ccc(NC(=O)C(=O)NCC(c2ccc3c(c2)OCO3)N2CCOCC2)cc1C (stereo not drawn)	45% (inactive)
Cc1cc2c(cc1S(=O)(=O)N(C)CC(=O)Nc1ccc(C#N)cc1)OCC(=O)N2	64% (inactive)
Cc1csc2nc(COC(=O)c3ccccc3NC(=O)c3ccc(F)cc3)cc(=O)n12	14% (active)
CCN1CCOC(=O)C1CC(=O)Nc1ccc(Br)cc1 (stereo not drawn)	38% (inactive)
CC(C)CCNC(=O)Cn1cc(S(=O)(=O)Cc2ccc(F)cc2)c2ccccc21	91% (inactive)
COC(=O)C1=C(C)N(c2ccc(N(C)C)cc2)C(C)=C(C(=O)OC)C1c1ccccc1	101% (inactive)

Compound	survival
Oc1ccc(Br)cc1C=Nc1cccc(-c2nc3ccccc3o2)c1	111% (inactive)
CC1CCN(C(=O)c2ccc3c(c2)OCCO3)CC1	105% (inactive)
CCCCOc1ccc(C(=O)NCCS(=O)(=O)N2CCN(c3ccc(F)cc3)CC2)cc1	65% (inactive)
CCOC(=O)c1c(C)oc2nc(C)nc(Nc3ccc(C)c(Cl)c3)c12	80% (inactive)
Cc1ccc(-c2nc3cc(Cl)ccc3o2)cc1NC(=O)c1cc2ccccc2o1	72% (inactive)
COC(=O)c1c(NC(=O)COc2cc(C)c(Cl)c(C)c2)sc2c1CCCC2	140% (inactive)
Cc1ccc(CNC(=O)C2(c3cccs3)CCOCC2)cc1	69% (inactive)
O=S(=O)(Nc1ccc(-c2ccc(N3CCCCC3)nn2)cc1)c1ccc(OC(F)(F)F)cc1	72% (inactive)
CCOc1cc(C2c3c(-c4ccc(Br)cc4)n[nH]c3C(=O)N2c2ccc(Cl)cc2)ccc1O (stereo not drawn)	42% (inactive)
NC(=O)c1cc2n(n1)C(C(F)(F)F)CC(c1ccc(Cl)cc1)N2 (stereo not drawn)	116% (inactive)
COc1ccccc1CNC(=O)C1CCN(S(=O)(=O)c2cn(C)cn2)CC1	-3% (active)
O=C(COCc1cc(-c2ccco2)on1)Nc1cccc(Cl)c1Cl	0% (active)
CC1CCN(C(=O)CN(C)S(=O)(=O)c2ccc3ccccc3c2)CC1	115% (inactive)
O=C(Cn1ccc2cc(S(=O)(=O)N3CCCCCC3)ccc21)NCc1ccccc1Cl	73% (inactive)
Cc1cccn2c(=O)cc(COc3ccc(NC(=O)c4cccc(F)c4)cc3)nc12	-1% (active)
O=C(Cn1ccc2cc(S(=O)(=O)N3CCCCCC3)ccc21)NCCc1ccccc1Cl	72% (inactive)
CCOC(=O)c1c(-c2ccccc2)oc2ccc(NS(=O)(=O)c3ccc(C)cc3C)cc12	51% (inactive)
O=C(CC(c1cccs1)N1Cc2ccccc2C1=O)Nc1ccc(Cl)cc1 (stereo not drawn)	129% (inactive)
CCCOC(=O)c1ccc(Nc2nc3ccccc3nc2-n2nc(C)cc2C)cc1	32% (inactive)
Cc1ccc(C)c(N2CCN(C(c3ccc(F)cc3)c3nnc(-c4ccccc4)o3)CC2)c1 (stereo not drawn)	14% (active)
Cc1ccc(Nc2nc3ccccc3c3nncn23)cc1C	3% (active)
Cc1ccc(C)c(NC(=O)Cn2c(=O)n(CC3CCCO3)c(=O)c3ccccc32)c1 (stereo not drawn)	119% (inactive)
CCc1ccccc1Nc1nn2c(=O)c3ccc(C(=O)NCc4ccc(C)cc4)cc3nc2s1	92% (inactive)
O=C(c1cc(-c2cccc(Cl)c2)on1)N1CCN(c2ccccc2)CC1	4% (active)
COc1ccc(C(=O)c2sc(Nc3cc(Cl)ccc3C)nc2N)cc1OC	129% (inactive)

Compound	survival
Cc1cccc(Nc2nc(-c3ccccc3)nc3ccccc23)c1	-1% (active)
Cc1cc(Nc2cc(Cl)ccc2C)n2nc(-c3ccccc3)nc2n1	93% (inactive)
CCn1cc2nc(SCc3cccc(C(F)(F)F)c3)n(Cc3ccc(OC)cc3)c(=O)c2n1	71% (inactive)
Cc1cccc(OC(C)C(=O)N2CCC(c3nc4ccccc4o3)CC2)c1C (stereo not drawn)	74% (inactive)
COc1ccc(N2CCN(c3oc(/C=C/c4ccc(F)cc4)nc3C#N)CC2)cc1	84% (inactive)
CCc1ccc(NC(=O)c2cnc3sc(N4CCCC4)nn3c2=O)cc1	85% (inactive)
CCOC(=O)c1cnc2ccccc2c1NCCc1ccc(OC)c(OC)c1	53% (inactive)
CC(C)c1ccc(NC(=O)Cc2ccc(NC(=O)N3CCCCc4ccccc43)cc2)cc1	110% (inactive)
O=C(Nc1ccc(F)cc1)N1CCN(C(=O)c2nsc3ccccc23)CC1	14% (active)
CCOC(=O)CSc1ccc2nnc(CCNS(=O)(=O)c3ccccc3)n2n1	87% (inactive)
CCOc1cccc2sc(NC(=O)CS(=O)(=O)c3ccc(C)cc3)nc12	72% (inactive)
Cc1ccc(C2Nc3ccccc3-n3c(-c4ccccc4)c4c(=O)n(C)c(=O)n(C)c4c32)o1 (stereo not drawn)	74% (inactive)
O=C(Nc1ccc(N2CCOCC2)c(C(=O)O)c1)c1ccc(Br)cc1	0% (active)
COc1cccc(N2CCN(S(=O)(=O)c3ccc(-c4ccno4)cc3OC)CC2)c1	57% (inactive)
COc1ccccc1NC(=O)CSc1nc(-c2ccccc2F)nc2cc(=O)[nH]n12	73% (inactive)
COc1cc(OC)cc(C(=O)Nc2cccc(-c3cn4ccsc4n3)c2)c1	1% (active)
Cc1ccc2cccc(NC(=O)COc3ccccc3Cl)c2n1	134% (inactive)
CCOC(=O)c1cc(S(=O)(=O)Nc2cc(OC)ccc2OC)[nH]n1	123% (inactive)
CN(Cc1ccccc1)C(C(=O)NC1CCCCC1)c1ccc(Cl)cc1 (stereo not drawn)	74% (inactive)
Cc1cc(C)cc(OCc2cc(=O)n3c(-c4ccccc4)csc3n2)c1	88% (inactive)
Cc1ccc(C(C)C)c(OCC(=O)Nc2cccc(NC(=O)c3ccco3)c2)c1	12% (active)
Cc1cccc(NC(=O)c2ccc3c(c2)CCN3S(=O)(=O)c2ccccc2)c1C	84% (inactive)
CCc1ccc(NC(=O)c2ccc3oc(=O)n(Cc4ccccc4)c3c2)cc1	1% (active)
